According to PubChem BioAssay (NCI):
Compounds without any hit were thinned out: in the full panel of roughly 83,000, 20% have a hit.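 Results are percent growth after 48 hours of single-concentration exposure. 100 means growth as in untreated cells, lower positive values show inhibition; negative values down to -100 show cell death.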 The source made the active and inactive calls. The calls were made as follows: active = growth percent below 10; inactive = the rest.

Assays:
Assay in all cases: NCI-60 one-dose screen, 48 h (100 = growth as untreated, 0 = no growth, -100 = all killed)
NCI-H23 lung = conditions: 10 µM unless noted
NCI-H226 lung = conditions: 10 µM unless noted
NCI-H322M lung = conditions: 10 µM unless noted
HOP-62 NSCLC = conditions: 10 µM unless noted
NCI-H460 lung = conditions: 10 µM unless noted
HOP-92 NSCLC = conditions: 10 µM unless noted
NCI-H522 lung = conditions: 10 µM unless noted
A549/ATCC NSCLC = conditions: 10 µM unless noted
786-0 renal = conditions: 10 µM unless noted
COLO 205 colon = conditions: 10 µM unless noted
DU-145 prostate = conditions: 10 µM unless noted
K-562 leukemia = conditions: 10 µM unless noted
MALME-3M melanoma = conditions: 10 µM unless noted
MDA-MB-231 breast = conditions: 10 µM unless noted
RXF 393 renal = conditions: 10 µM unless noted
SF-268 CNS = conditions: 10 µM unless noted
SF-295 CNS = conditions: 10 µM unless noted
SF-539 CNS = conditions: 10 µM unless noted
UACC-257 melanoma = conditions: 10 µM

Measured: growth

O=C(c1cccc(F)c1)n1ccc2cc(NC(=S)Nc3cccnc3)ccc21
inactive: NCI-H23 lung 100% | NCI-H226 lung 112% | NCI-H322M lung 99% | HOP-62 NSCLC 106% | NCI-H460 lung 98.6% | HOP-92 NSCLC 123% | NCI-H522 lung 87.1% | A549/ATCC NSCLC 98.7% | 786-0 renal 80.5% | COLO 205 colon 115% | DU-145 prostate 102% | K-562 leukemia 96% | MALME-3M melanoma 92.7% | MDA-MB-231 breast 106% | RXF 393 renal 108% | SF-268 CNS 95.7% | SF-295 CNS 97.3% | SF-539 CNS 99.8% | UACC-257 melanoma 97.4%

O=S(=O)(NCCCNc1nccc(-n2cnc3ccccc32)n1)c1ccc(F)cc1
inactive: NCI-H23 lung 70.4% | NCI-H226 lung 64.1% | NCI-H322M lung 99.5% | HOP-62 NSCLC 82.7% | NCI-H460 lung 79.7% | HOP-92 NSCLC 87.9% | NCI-H522 lung 68.5% | A549/ATCC NSCLC 88.8% | 786-0 renal 97.7% | COLO 205 colon 86% | DU-145 prostate 87.2% | K-562 leukemia 37.2% | MALME-3M melanoma 86.1% | MDA-MB-231 breast 74.4% | RXF 393 renal 163% | SF-268 CNS 86.3% | SF-295 CNS 70.6% | SF-539 CNS 86.2% | UACC-257 melanoma 66.2%

Fc1ccc(-c2cc3nc(C(Cl)Cl)nc(-c4cccs4)n3n2)cc1
inactive: NCI-H23 lung 35.2% | NCI-H226 lung 95% | NCI-H522 lung 78.9% | 786-0 renal 58.2% | K-562 leukemia 44.5% | MALME-3M melanoma 62.5% | SF-268 CNS 13.3% | UACC-257 melanoma 46.2%
active: NCI-H322M lung -9.31% | HOP-62 NSCLC 5.82% | NCI-H460 lung -32.8% | HOP-92 NSCLC -6.12% | A549/ATCC NSCLC -14.2% | COLO 205 colon -23.1% | DU-145 prostate -21.8% | MDA-MB-231 breast -15.2% | RXF 393 renal -44.1% | SF-295 CNS -7.41% | SF-539 CNS -2.29%

NC(=O)c1c(NC(=O)c2cccc(C(F)(F)F)c2F)sc2c1CCC(=O)C2
inactive: NCI-H226 lung 24.8% | NCI-H322M lung 98.6% | HOP-62 NSCLC 58.4% | NCI-H460 lung 10.9% | HOP-92 NSCLC 13.8% | A549/ATCC NSCLC 64.8% | 786-0 renal 30.2% | DU-145 prostate 89.1% | K-562 leukemia 13.4% | MALME-3M melanoma 19.4% | MDA-MB-231 breast 12.9% | SF-268 CNS 21.6% | SF-295 CNS 40% | UACC-257 melanoma 12.9%
active: NCI-H23 lung 4.57% | NCI-H522 lung -11.4% | COLO 205 colon -9.67% | RXF 393 renal -5.49% | SF-539 CNS 0.149%

O=C(O)c1ccc(-n2cc(CNc3ccc(Cl)cc3)c(-c3ccc(F)cc3)n2)cc1
inactive: NCI-H23 lung 104% | NCI-H226 lung 103% | NCI-H322M lung 95.5% | HOP-62 NSCLC 95.8% | NCI-H460 lung 98.4% | HOP-92 NSCLC 117% | NCI-H522 lung 91.2% | A549/ATCC NSCLC 85.4% | 786-0 renal 101% | COLO 205 colon 119% | DU-145 prostate 103% | K-562 leukemia 83.4% | MALME-3M melanoma 92.9% | MDA-MB-231 breast 94.2% | RXF 393 renal 94.9% | SF-268 CNS 104% | SF-295 CNS 87.6% | SF-539 CNS 98.1% | UACC-257 melanoma 101%

O=C(NCCCNc1cc(-c2cn(-c3ccccc3)nc2-c2cccc(O)c2)ccn1)Nc1cccc(C(F)(F)F)c1
inactive: NCI-H23 lung 58% | NCI-H226 lung 62% | NCI-H322M lung 54.2% | HOP-62 NSCLC 43.2% | NCI-H460 lung 28.7% | HOP-92 NSCLC 40.2% | NCI-H522 lung 46.9% | A549/ATCC NSCLC 49% | DU-145 prostate 66.9% | K-562 leukemia 13.3% | MALME-3M melanoma 17.7% | MDA-MB-231 breast 18.6% | SF-268 CNS 38.6% | SF-539 CNS 27.5% | UACC-257 melanoma 21.1%
active: 786-0 renal -4.95% | COLO 205 colon 3.19% | RXF 393 renal -14% | SF-295 CNS -15.3%

Cc1ccc(-n2cc(/C=C/C(=O)c3ccc(S(C)(=O)=O)cc3)c(-c3ccc(S(C)(=O)=O)cc3)n2)cc1
inactive: NCI-H23 lung 87.4% | NCI-H226 lung 100% | NCI-H322M lung 94.6% | HOP-62 NSCLC 89.2% | NCI-H460 lung 100% | HOP-92 NSCLC 115% | NCI-H522 lung 74.2% | A549/ATCC NSCLC 103% | 786-0 renal 103% | COLO 205 colon 114% | DU-145 prostate 104% | K-562 leukemia 27% | MALME-3M melanoma 50.3% | MDA-MB-231 breast 86.5% | RXF 393 renal 97.9% | SF-268 CNS 104% | SF-295 CNS 97.2% | SF-539 CNS 88.8% | UACC-257 melanoma 100%

COc1ccc(CCN2C(=O)/C(=C/c3nc(CO)cs3)SC2=S)cc1
inactive: NCI-H23 lung 86.7% | NCI-H226 lung 101% | NCI-H322M lung 95.7% | HOP-62 NSCLC 82.8% | NCI-H460 lung 102% | HOP-92 NSCLC 27.7% | NCI-H522 lung 35.9% | A549/ATCC NSCLC 95.3% | 786-0 renal 27.9% | COLO 205 colon 102% | DU-145 prostate 46.1% | K-562 leukemia 60.4% | MALME-3M melanoma 73.2% | MDA-MB-231 breast 53.2% | RXF 393 renal 51.1% | SF-268 CNS 94.8% | SF-295 CNS 101% | SF-539 CNS 11.2% | UACC-257 melanoma 91.2%

C#C[C@]1(O)CC[C@H]2[C@@H]3CC=C4c5sc(C6CCOCC6)nc5CC[C@]4(C)[C@H]3CC[C@@]21C
inactive: NCI-H23 lung 74.4% | NCI-H226 lung 82.5% | NCI-H322M lung 84.1% | HOP-62 NSCLC 90.5% | NCI-H460 lung 79.8% | HOP-92 NSCLC 103% | NCI-H522 lung 80.8% | A549/ATCC NSCLC 73.2% | 786-0 renal 62.7% | COLO 205 colon 103% | DU-145 prostate 97.9% | K-562 leukemia 13.2% | MALME-3M melanoma 88.8% | MDA-MB-231 breast 73.9% | SF-268 CNS 91.2% | SF-295 CNS 37.8% | SF-539 CNS 56.5% | UACC-257 melanoma 78.3%
active: RXF 393 renal 4.95%

CC(C)=CCc1c2c(c(O)c3c1O[C@]14C(=C[C@@H]5C[C@H]1C(C)(C)O[C@@]4(C/C=C(/C)C(=O)O)C5=O)C3=O)CC(O)C(C)(C)O2 (stereo not given in full)
active: NCI-H23 lung -60.3% | HOP-62 NSCLC -19.3% | NCI-H460 lung -33.2% | HOP-92 NSCLC -8.8% | NCI-H522 lung -53.9% | A549/ATCC NSCLC -9.15% | 786-0 renal -39.6% | COLO 205 colon -67% | DU-145 prostate -78.2% | K-562 leukemia 5.83% | MALME-3M melanoma -38.5% | MDA-MB-231 breast 0.342% | RXF 393 renal -77.4% | SF-268 CNS -40.7% | SF-295 CNS -48.5% | SF-539 CNS -37.2% | UACC-257 melanoma -32.5%
inactive: NCI-H226 lung 18.4% | NCI-H322M lung 11.6%

COc1ccc(-c2nnc(SCc3ccc(O)c4ncccc34)n2-c2ccccc2)cc1
active: NCI-H460 lung 2.93% | HOP-92 NSCLC -4.84% | RXF 393 renal 7.27% | SF-295 CNS -1.96% | SF-539 CNS 4.55%
inactive: NCI-H23 lung 17.6% | NCI-H226 lung 30.1% | NCI-H322M lung 19.8% | HOP-62 NSCLC 19.9% | NCI-H522 lung 15.5% | A549/ATCC NSCLC 26.4% | 786-0 renal 25.5% | COLO 205 colon 68.6% | DU-145 prostate 24.8% | K-562 leukemia 13.3% | MALME-3M melanoma 10.6% | MDA-MB-231 breast 30.9% | SF-268 CNS 18.1% | UACC-257 melanoma 13.6%

Cc1cn(-c2cc(NC(=O)c3cncc(C#Cc4cnc5ccc(O[C@H]6CCOC6)nn45)c3)cc(C(F)(F)F)c2)cn1
inactive: NCI-H23 lung 53.7% | NCI-H226 lung 44.9% | NCI-H322M lung 105% | HOP-62 NSCLC 87.9% | NCI-H460 lung 99.9% | NCI-H522 lung 93.2% | A549/ATCC NSCLC 91.7% | 786-0 renal 105% | COLO 205 colon 69.1% | DU-145 prostate 91.8% | K-562 leukemia 12.9% | MALME-3M melanoma 52.7% | MDA-MB-231 breast 47.7% | RXF 393 renal 60.4% | SF-268 CNS 94.7% | SF-295 CNS 96.8% | SF-539 CNS 59.3% | UACC-257 melanoma 97.1%
active: HOP-92 NSCLC -9.26%

CCOC(=O)c1c(Nc2ccccc2)nn2c(-c3ccc(Br)cc3)ccnc12
active: RXF 393 renal -12.3%
inactive: NCI-H23 lung 64.9% | NCI-H226 lung 63.3% | NCI-H322M lung 79.1% | HOP-62 NSCLC 47.4% | NCI-H460 lung 33.9% | HOP-92 NSCLC 28.2% | NCI-H522 lung 80.9% | A549/ATCC NSCLC 56.4% | 786-0 renal 54.3% | COLO 205 colon 80.1% | DU-145 prostate 77.8% | K-562 leukemia 78.9% | MALME-3M melanoma 75% | MDA-MB-231 breast 70.4% | SF-268 CNS 68.7% | SF-295 CNS 77.2% | SF-539 CNS 63.8% | UACC-257 melanoma 103%

CCC(CC)N1C(=O)/C(=c2\sc3n(c2=O)C2C(NN=3)N(CC)C(=O)N2CC)c2ccccc21 (stereo not given)
active: NCI-H23 lung 7.64% | NCI-H460 lung 4.83% | COLO 205 colon -13.2% | DU-145 prostate 7.43% | K-562 leukemia 9.31% | RXF 393 renal 9.61% | SF-295 CNS 7.59% | SF-539 CNS 3.34%
inactive: NCI-H226 lung 53.6% | NCI-H322M lung 61% | HOP-62 NSCLC 29.6% | HOP-92 NSCLC 86.7% | NCI-H522 lung 20.1% | A549/ATCC NSCLC 26% | 786-0 renal 34.9% | MALME-3M melanoma 70% | MDA-MB-231 breast 32.8% | SF-268 CNS 35.7% | UACC-257 melanoma 69.6%

O=C1c2cc(Br)ccc2-n2c1nc1cc(Br)ccc1c2=O
inactive: NCI-H23 lung 58.6% | NCI-H226 lung 78.3% | NCI-H322M lung 88.7% | HOP-62 NSCLC 82.3% | NCI-H460 lung 85.4% | HOP-92 NSCLC 134% | NCI-H522 lung 68.9% | A549/ATCC NSCLC 67.1% | 786-0 renal 88.5% | COLO 205 colon 85.7% | DU-145 prostate 74.1% | K-562 leukemia 73.9% | MALME-3M melanoma 44.1% | MDA-MB-231 breast 75.5% | RXF 393 renal 97.6% | SF-268 CNS 78% | SF-295 CNS 87% | SF-539 CNS 92.4% | UACC-257 melanoma 43.1%
